PubChem BioAssay
Active and inactive are the calls of the source. Rule as the data show it: active = inhibition above about 80%; inactive = the rest.

assay: LFS_MB_P medulloblastoma growth inhibition, cell-based, chromothripsis tumors, cisplatin or BGB combos (AID 1671449); details: LFS_MB_P medulloblastoma cells, at 0.5 µM, stronger effect = higher value;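 also: cells exposed for 96 hours; 0% = vehicle DMSO and 100% = killing by high DMSO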

Row | SMILES | inhibition
1 | O=c1cc(-c2cccc3c2Sc2ccccc2S3)oc(N2CCOCC2)c1 | 81.3% (active)
2 | CCc1c2c(nc3ccc(O)cc13)-c1cc3c(c(=O)n1C2)COC(=O)[C@]3(O)CC | -26% (inactive)
3 | O=c1[nH]c(-c2ccc(C(F)(F)F)cc2)nc2c1CSCC2 | -18.1% (inactive)

same assay, conditions: LFS_MB_P medulloblastoma cells, measured here: combination with BGB IC20, at 0.005 µM

Row | SMILES | inhibition [%]
4 | O=c1cc(-c2cccc3c2Sc2ccccc2S3)oc(N2CCOCC2)c1 | -22.8
5 | CCc1c2c(nc3ccc(O)cc13)-c1cc3c(c(=O)n1C2)COC(=O)[C@]3(O)CC | -6.89
6 | O=c1[nH]c(-c2ccc(C(F)(F)F)cc2)nc2c1CSCC2 | 0.844

same assay, conditions: LFS_MB_P medulloblastoma cells, measured here: combination with BGB IC40, at 0.005 µM

Row | SMILES | inhibition [%]
7 | O=c1cc(-c2cccc3c2Sc2ccccc2S3)oc(N2CCOCC2)c1 | -15.3
8 | CCc1c2c(nc3ccc(O)cc13)-c1cc3c(c(=O)n1C2)COC(=O)[C@]3(O)CC | -27.9
9 | O=c1[nH]c(-c2ccc(C(F)(F)F)cc2)nc2c1CSCC2 | 12.4

same assay, conditions: LFS_MB_P medulloblastoma cells, measured here: combination with BGB IC40, at 0.05 µM

Row | SMILES | inhibition [%]
10 | O=c1cc(-c2cccc3c2Sc2ccccc2S3)oc(N2CCOCC2)c1 | -27.2
11 | CCc1c2c(nc3ccc(O)cc13)-c1cc3c(c(=O)n1C2)COC(=O)[C@]3(O)CC | -20.9
12 | O=c1[nH]c(-c2ccc(C(F)(F)F)cc2)nc2c1CSCC2 | -21.3

same assay, conditions: LFS_MB_P medulloblastoma cells, measured here: combination with cisplatin, at 0.5 µM, stronger effect = higher value

Row | SMILES | inhibition [%]
13 | O=c1cc(-c2cccc3c2Sc2ccccc2S3)oc(N2CCOCC2)c1 | 108
14 | CCc1c2c(nc3ccc(O)cc13)-c1cc3c(c(=O)n1C2)COC(=O)[C@]3(O)CC | -58.2
15 | O=c1[nH]c(-c2ccc(C(F)(F)F)cc2)nc2c1CSCC2 | -36.1

same assay, conditions: LFS_MB_P medulloblastoma cells, measured here: combination with cisplatin, at 5 µM, stronger effect = higher value

Row | SMILES | inhibition [%]
16 | O=c1cc(-c2cccc3c2Sc2ccccc2S3)oc(N2CCOCC2)c1 | -58.3
17 | CCc1c2c(nc3ccc(O)cc13)-c1cc3c(c(=O)n1C2)COC(=O)[C@]3(O)CC | 87.9
18 | O=c1[nH]c(-c2ccc(C(F)(F)F)cc2)nc2c1CSCC2 | -17.2

assay: HDN33 neuroblastoma growth inhibition, cell-based, chromothripsis tumors, cisplatin or BGB combos (AID 1671450); details: HDN33 neuroblastoma cells, BGB combo, at 5 µM, stronger effect = higher value;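 also: cells exposed to compound for four days; 0% = vehicle DMSO and 100% = cell killing by high DMSO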

Row | SMILES | inhibition [%]
19 | O=c1cc(-c2cccc3c2Sc2ccccc2S3)oc(N2CCOCC2)c1 | -23.9
20 | CCc1c2c(nc3ccc(O)cc13)-c1cc3c(c(=O)n1C2)COC(=O)[C@]3(O)CC | 98.3
21 | O=c1[nH]c(-c2ccc(C(F)(F)F)cc2)nc2c1CSCC2 | 8.65

same assay, conditions: HDN33 neuroblastoma cells, at 0.5 µM, stronger effect = higher value

Row | SMILES | inhibition
22 | O=c1cc(-c2cccc3c2Sc2ccccc2S3)oc(N2CCOCC2)c1 | -20.7% (inactive)
23 | CCc1c2c(nc3ccc(O)cc13)-c1cc3c(c(=O)n1C2)COC(=O)[C@]3(O)CC | 84.1% (active)
24 | O=c1[nH]c(-c2ccc(C(F)(F)F)cc2)nc2c1CSCC2 | -7.61% (inactive)
